Test results: PubChem BioAssay
A number with no mark means an inactive call. Active and inactive are the calls of the source.

Tested on: not listed separately
Experiment: MM1S myeloma cell viability, profiling panel, resazurin fluorescence, basal, 24 h, PK04 Diversity Set (AID 1174);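 also: MM1S multiple myeloma cell line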
Details: higher = more signal, called active from +8 up or from −8 down
Also: test concentration not given here.

For C=CCOC(=O)[C@H]1[C@@H]2C(=O)O[C@@H](c3ccccc3)[C@@H](c3ccccc3)N2[C@@H](c2ccc(OCCOC(=O)[C@H]3C[C@H]4C(=O)NCC(=O)N4[C@H]3c3cccc(OCCO)c3)cc2)[C@]12C(=O)Nc1ccc(I)cc12, which z-score is on record?
The z-score was 0.265.

For C=CCNC(=O)[C@H]1[C@@H]2C(=O)O[C@@H](c3ccccc3)[C@@H](c3ccccc3)N2[C@@H](c2ccc(O)cc2)[C@]12C(=O)N(C(=O)OCCOC)c1ccc(C#Cc3ccc(OC)cc3)cc12, which z-score is on record?
The z-score was -0.466.

For CS(=O)(=O)CCOC(=O)C1=CC(CCCO)=CC(C2CC2)N(Cc2sc3ccccc3c2Cl)C=C1C(=O)OCCS(C)(=O)=O (configuration not stated), which z-score is on record?
The z-score was -0.548.

Which z-score does the source give for CC(C)(C)OC(=O)CC[C@@]1(C(=O)N2CCOCC2)N=C(c2ccc(OCCCO)cc2)O[C@@H]1c1ccccc1CN=[N+]=[N-] here?
The z-score was -0.383.

With CN1C(=O)C2C=CC(C(O)c3ccc(I)cc3)N(N(c3ccccc3)c3ccccc3)C2C1=O (configuration not stated) as the compound, how does the z-score read?
Its z-score is -0.788.

With CC(C)(C)OC(=O)N1[C@@H](C=C(Br)Br)COC1(C)C as the compound, how does the z-score read?
Its z-score is 0.0757.

With CCCN1C(=O)[C@@]2(c3ccc([N+](=O)[O-])cc3)CC(=O)N(C3CCCCC3)[C@@H]2c2ccc(CO)cc21 as the compound, how does the z-score read?
Its z-score is -0.674.

With C=CCNC(=O)[C@H]1[C@@H]2C(=O)O[C@@H](c3ccccc3)[C@@H](c3ccccc3)N2[C@@H](c2ccc(OCCO)cc2)[C@]12C(=O)N(C(=O)OCCOC)c1ccc(C#CCC(C(=O)OC)C(=O)OC)cc12 as the compound, how does the z-score read?
Its z-score is -0.374.

With CN1C(=O)C2C=CC(C(O)COCc3ccccc3)N(Nc3ccc([N+](=O)[O-])cc3[N+](=O)[O-])C2C1=O (configuration not stated) as the compound, how does the z-score read?
The z-score was -0.407.

For COC(=O)C1=CC(c2ccc(CO)cc2)=CC(C2CC2)N(Cc2cc3c(cc2Br)OCO3)C=C1C(=O)OC (configuration not stated), which z-score is on record?
Its z-score is -1.42.

Which z-score does the source give for C=CC[C@H](O)c1ccc(O)c(F)c1 here?
Its z-score is -0.711.

For COc1ccc(C(O)C2C=CC3C(=O)N(c4ccccc4)C(=O)C3N2Nc2ccccc2F)c2ccccc12 (configuration not stated), which z-score is on record?
Its z-score is -0.042.

With C=C(COC)C(=O)CC[C@@H](OC(=O)c1ccccc1-c1ccccc1C(=O)O)c1ccccc1OCCO as the compound, how does the z-score read?
The z-score was -1.95.

For COC(=O)C(CC#Cc1ccc2c(c1)[C@]1(C(=O)N2)[C@H](C(=O)N2CCCCCCC2)[C@H]2C(=O)O[C@H](c3ccccc3)[C@H](c3ccccc3)N2[C@@H]1c1ccc(OCCO)cc1)C(=O)OC, which z-score is on record?
Its z-score is 0.229.

With C[C@H]1C2[C@H](Cc3ccccc3)NC(=O)[C@]23C(=O)N[C@@H](Cc2ccccc2)C(=O)N2CCC[C@H]2C(=O)NC/C=C/CC/C=C/C3[C@@H]2O[C@]12C (some centres not stated) as the compound, how does the z-score read?
Its z-score is -0.299.

Which z-score does the source give for CCCC[C@@H](O)C1=C(C)Cn2c(=O)n(-c3ccccc3)c(=O)n2[C@H]1CO here?
Its z-score is -0.0268.

For CC(C)c1ccc(NN2C(C(O)C3CCCCC3)C=CC3C(=O)N(c4ccccc4)C(=O)C32)cc1 (configuration not stated), which z-score is on record?
Its z-score is -1.12.

Biological target: Dihydroorotate dehydrogenase (quinone), mitochondrial (Plasmodium falciparum (isolate 3D7)) (UniProt Q08210)
Sequence (Q08210 whole entry, looked up): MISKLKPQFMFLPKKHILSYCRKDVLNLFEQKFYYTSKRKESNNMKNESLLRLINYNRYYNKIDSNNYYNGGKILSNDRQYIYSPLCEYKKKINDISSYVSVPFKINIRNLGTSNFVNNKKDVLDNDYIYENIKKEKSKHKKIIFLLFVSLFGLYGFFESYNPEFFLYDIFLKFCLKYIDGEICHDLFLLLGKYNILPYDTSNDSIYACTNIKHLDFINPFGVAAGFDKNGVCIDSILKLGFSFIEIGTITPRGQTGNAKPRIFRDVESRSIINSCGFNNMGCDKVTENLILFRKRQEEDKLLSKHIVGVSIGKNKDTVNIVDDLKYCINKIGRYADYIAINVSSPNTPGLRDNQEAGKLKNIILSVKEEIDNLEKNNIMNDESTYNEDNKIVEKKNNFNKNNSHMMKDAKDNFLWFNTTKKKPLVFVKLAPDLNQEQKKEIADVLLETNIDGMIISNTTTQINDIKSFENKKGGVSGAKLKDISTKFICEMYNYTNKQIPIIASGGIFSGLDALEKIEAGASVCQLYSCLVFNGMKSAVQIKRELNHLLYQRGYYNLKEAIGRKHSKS
Experiment: PfDHODH enzyme inhibitors, primary screen, biochemical, C-terminal His tag, absorbance 600 nm (AID 1175);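 also: recombinant parasite enzyme with a five histidine tag at its C terminus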
Details: DCIP absorbance 600 nm, higher = more signal, called active from +8 up or from −8 down

Which composite z-score does the source give for COCCOC(=O)N1C(=O)[C@@]2(c3cc(C#CCC(C(=O)OC)C(=O)OC)ccc31)[C@H](C(N)=O)[C@H]1C(=O)O[C@H](c3ccccc3)[C@H](c3ccccc3)N1[C@@H]2c1ccccc1OCCO here?
The composite z-score was -7.07.

With C=C(COC)/C(=C/C[C@@H](OC(C)=O)c1cccc(OCCO)c1)c1cnc2ccccc2c1 as the compound, how does the composite z-score read?
Its composite z-score is -7.29.

Which composite z-score does the source give for CC(C)[Si](C#Cc1ccccc1)(O[C@H](c1ccccc1)c1cn(Cc2ccccc2)nn1)C(C)C here?
Its composite z-score is -1.03.

Which composite z-score does the source give for C[C@]1(C(=O)O)c2ccccc2C(=O)N(Cc2cc(C(F)(F)F)cc(C(F)(F)F)c2)[C@H]1c1ccc(CO)cc1 here?
Its composite z-score is -0.979.

With [N-]=[N+]=NCc1ccccc1[C@H]1OC(c2ccc(OCCCO)cc2)=N[C@@]1(CCS(=O)(=O)c1ccccc1)C(=O)NCCN1CCOCC1 as the compound, how does the composite z-score read?
The composite z-score was 0.12.

With C=CC[C@@]1(C(=O)NCCCOC)N=C(c2ccc(OCCCO)cc2)O[C@@H]1c1ccccc1CN=[N+]=[N-] as the compound, how does the composite z-score read?
Its composite z-score is 0.346.

Which composite z-score does the source give for CC(=O)NCCCC[C@@H]1NC(=O)[C@H]2C[C@@H](C(=O)O)[C@@H](c3cccc(OCCO)c3)N2C1=O here?
The composite z-score was -0.969.

With C=CCNC(=O)[C@H]1[C@@H]2C(=O)O[C@@H](c3ccccc3)[C@@H](c3ccccc3)N2[C@@H](c2ccc(O)cc2)[C@]12C(=O)Nc1ccccc12 as the compound, how does the composite z-score read?
Its composite z-score is 0.776.

For Cc1ccc(S[C@]2(C(=O)NC(C)C)CC(=O)N(Cc3ccccc3)[C@@H]2c2ccc(CO)cc2I)cc1, which composite z-score is on record?
Its composite z-score is -0.489.

With COC(=O)c1ccc(OC)c(/C=C\CC(OC(=O)c2ccncc2)c2ccccc2)c1 (configuration not stated) as the compound, how does the composite z-score read?
The composite z-score was -6.33.

For COc1ccc([Si](C)(C)[C@H]2[C@H](CC(=O)N(CCO)Cc3ccccc3)O[C@@]3(C(=O)N(Cc4ccc(N5C(=O)c6cccc7cccc5c67)cc4)c4ccccc43)[C@@H]2C)cc1, which composite z-score is on record?
The composite z-score was -1.51.

For C=C(C)C1CN([C@H](CO)c2ccccc2)C(=O)/C1=C\c1ccccc1 (some centres not stated), which composite z-score is on record?
The composite z-score was -2.88.

Which composite z-score does the source give for C[N+](C)(C)CCCC[C@@H]1NC(=O)[C@H]2C[C@@H](C(=O)NCCCCCN)[C@@H](c3ccc(O)cc3)N2C1=O here?
Its composite z-score is -1.86.

With CC(=O)NCCCC[C@@H]1NC(=O)[C@H]2C[C@@H](C(=O)NCCCCCN)[C@@H](c3ccc(O)cc3)N2C1=O as the compound, how does the composite z-score read?
The composite z-score was 0.538.

Which composite z-score does the source give for O=C1c2ccccc2[C@](Cc2ccccc2I)(C(=O)NCCN2CCOCC2)[C@H](c2ccc(CO)cc2)N1Cc1ccccc1C(F)(F)F here?
Its composite z-score is -0.584.

For CCOC(=O)C[C@H]1[C@H](OC(=O)c2ccc(-c3ccccc3)cc2)[C@@H](NC(=O)c2ccc(-c3ccccc3)cc2)c2cc(OCCCO)ccc2N1C(=O)c1ccccc1, which composite z-score is on record?
Its composite z-score is -0.0085.

With COC(=O)C1=CC(CCCO)=CC(c2ccc(CN3CCCC3)cc2)N(C)C=C1C(=O)OC (configuration not stated) as the compound, how does the composite z-score read?
Its composite z-score is -1.58.

With CCCC1(C(=O)OC)C=C2C(=C(C(C)C)C(=O)C2C)CN1 (configuration not stated) as the compound, how does the composite z-score read?
The composite z-score was -1.05.

Which composite z-score does the source give for C=CCOC(=O)[C@H]1[C@@H]2C(=O)O[C@@H](c3ccccc3)[C@@H](c3ccccc3)N2[C@@H](c2ccc(OCCOC(=O)[C@H]3C[C@H]4C(=O)NCC(=O)N4[C@H]3c3cccc(OCCO)c3)cc2)[C@]12C(=O)Nc1ccc(I)cc12 here?
The composite z-score was 0.603.

Which composite z-score does the source give for C=CCNC(=O)[C@H]1[C@@H]2C(=O)O[C@@H](c3ccccc3)[C@@H](c3ccccc3)N2[C@@H](c2ccc(O)cc2)[C@]12C(=O)N(C(=O)OCCOC)c1ccc(C#Cc3ccc(OC)cc3)cc12 here?
Its composite z-score is -0.208.

With CS(=O)(=O)CCOC(=O)C1=CC(CCCO)=CC(C2CC2)N(Cc2sc3ccccc3c2Cl)C=C1C(=O)OCCS(C)(=O)=O (configuration not stated) as the compound, how does the composite z-score read?
The composite z-score was -0.559.

For CC(C)(C)OC(=O)CC[C@@]1(C(=O)N2CCOCC2)N=C(c2ccc(OCCCO)cc2)O[C@@H]1c1ccccc1CN=[N+]=[N-], which composite z-score is on record?
Its composite z-score is -0.405.

Which composite z-score does the source give for CN1C(=O)C2C=CC(C(O)c3ccc(I)cc3)N(N(c3ccccc3)c3ccccc3)C2C1=O (configuration not stated) here?
Its composite z-score is 0.0495.

For CC(C)(C)OC(=O)N1[C@@H](C=C(Br)Br)COC1(C)C, which composite z-score is on record?
The composite z-score was -1.74.

For CCCN1C(=O)[C@@]2(c3ccc([N+](=O)[O-])cc3)CC(=O)N(C3CCCCC3)[C@@H]2c2ccc(CO)cc21, which composite z-score is on record?
Its composite z-score is -24.3 (active).

With C=CCNC(=O)[C@H]1[C@@H]2C(=O)O[C@@H](c3ccccc3)[C@@H](c3ccccc3)N2[C@@H](c2ccc(OCCO)cc2)[C@]12C(=O)N(C(=O)OCCOC)c1ccc(C#CCC(C(=O)OC)C(=O)OC)cc12 as the compound, how does the composite z-score read?
Its composite z-score is 0.0899.

For CN1C(=O)C2C=CC(C(O)COCc3ccccc3)N(Nc3ccc([N+](=O)[O-])cc3[N+](=O)[O-])C2C1=O (configuration not stated), which composite z-score is on record?
Its composite z-score is -0.42.

Which composite z-score does the source give for COC(=O)C1=CC(c2ccc(CO)cc2)=CC(C2CC2)N(Cc2cc3c(cc2Br)OCO3)C=C1C(=O)OC (configuration not stated) here?
Its composite z-score is -4.43.

Which composite z-score does the source give for C=CC[C@H](O)c1ccc(O)c(F)c1 here?
Its composite z-score is -0.0056.

For COc1ccc(C(O)C2C=CC3C(=O)N(c4ccccc4)C(=O)C3N2Nc2ccccc2F)c2ccccc12 (configuration not stated), which composite z-score is on record?
The composite z-score was -0.588.

Which composite z-score does the source give for C=C(COC)C(=O)CC[C@@H](OC(=O)c1ccccc1-c1ccccc1C(=O)O)c1ccccc1OCCO here?
The composite z-score was -1.57.

With COC(=O)C(CC#Cc1ccc2c(c1)[C@]1(C(=O)N2)[C@H](C(=O)N2CCCCCCC2)[C@H]2C(=O)O[C@H](c3ccccc3)[C@H](c3ccccc3)N2[C@@H]1c1ccc(OCCO)cc1)C(=O)OC as the compound, how does the composite z-score read?
The composite z-score was -1.22.

Which composite z-score does the source give for C[C@H]1C2[C@H](Cc3ccccc3)NC(=O)[C@]23C(=O)N[C@@H](Cc2ccccc2)C(=O)N2CCC[C@H]2C(=O)NC/C=C/CC/C=C/C3[C@@H]2O[C@]12C (some centres not stated) here?
Its composite z-score is -0.0587.

Which composite z-score does the source give for CCCC[C@@H](O)C1=C(C)Cn2c(=O)n(-c3ccccc3)c(=O)n2[C@H]1CO here?
The composite z-score was -1.06.

With CC(C)c1ccc(NN2C(C(O)C3CCCCC3)C=CC3C(=O)N(c4ccccc4)C(=O)C32)cc1 (configuration not stated) as the compound, how does the composite z-score read?
The composite z-score was -0.74.
